The list is not random: actives were taken first. Their share in the collection is about 9%.
G9a block: G9a (human) methyltransferase inhibition | AID 504332 | G9a H3K9 monomethylation, AlphaScreen, 2 h | Potency, µM (top dose mostly 102 µM), without a hit: at the top dose activity, negative = inhibition, usual class: inhibitors | hit rate 8.8% among 350,000 | Q96KQ7; further: on the % scale 0 is the no-effect control and ±100 the full control effect; nearly all actives have a fitted effect of over 75% in size
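Compounds were preincubated with 20 nM G9a for 15 min, after which biotinylated H3K9 peptide (500 nM) and SAM (20 uM) started a 2 h room-temperature reaction. Monomethylated product was quantified by antibody-based AlphaScreen chemiluminescence.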
ALOX12 inh: blocks human arachidonate 12S-lipoxygenase; AID 1671190; P18054; hit rate 1.1% among 580,000; purified 12hLO, xylenol orange hydroperoxide absorbance; Potency, µM (titrated, usually from 108 µM), without a hit: top-dose activity change, negative = inhibition, usual class: inhibitors; further: on the % scale 0 is the no-effect control and ±100 the full control effect
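Purified human 12hLO at 150 nM in 25 mM Hepes, 0.01% Triton X-100, pH 7.0, preincubated 15 min at room temperature with compound. Reaction started with 40 uM arachidonic acid, 30 min at room temperature. Hydroperoxide measured by Fe-xylenol orange, 573/405 nm absorbance ratio.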
BAZ2B block: inhibitors of human BAZ2B bromodomain. Q9UIF8. AlphaScreen BAZ2B-H3K14Ac peptide displacement. Potency, µM (titrated, usually from 114 µM), for inactives: at the highest dose activity change, negative = inhibition, hits mostly inhibitors. hit rate 4.4% among 360,000; further: on the % scale 0 is the no-effect control and ±100 the full control effect; nearly all actives have a fitted effect of over 60% in size
Target sequence (Q9UIF8 whole entry, looked up): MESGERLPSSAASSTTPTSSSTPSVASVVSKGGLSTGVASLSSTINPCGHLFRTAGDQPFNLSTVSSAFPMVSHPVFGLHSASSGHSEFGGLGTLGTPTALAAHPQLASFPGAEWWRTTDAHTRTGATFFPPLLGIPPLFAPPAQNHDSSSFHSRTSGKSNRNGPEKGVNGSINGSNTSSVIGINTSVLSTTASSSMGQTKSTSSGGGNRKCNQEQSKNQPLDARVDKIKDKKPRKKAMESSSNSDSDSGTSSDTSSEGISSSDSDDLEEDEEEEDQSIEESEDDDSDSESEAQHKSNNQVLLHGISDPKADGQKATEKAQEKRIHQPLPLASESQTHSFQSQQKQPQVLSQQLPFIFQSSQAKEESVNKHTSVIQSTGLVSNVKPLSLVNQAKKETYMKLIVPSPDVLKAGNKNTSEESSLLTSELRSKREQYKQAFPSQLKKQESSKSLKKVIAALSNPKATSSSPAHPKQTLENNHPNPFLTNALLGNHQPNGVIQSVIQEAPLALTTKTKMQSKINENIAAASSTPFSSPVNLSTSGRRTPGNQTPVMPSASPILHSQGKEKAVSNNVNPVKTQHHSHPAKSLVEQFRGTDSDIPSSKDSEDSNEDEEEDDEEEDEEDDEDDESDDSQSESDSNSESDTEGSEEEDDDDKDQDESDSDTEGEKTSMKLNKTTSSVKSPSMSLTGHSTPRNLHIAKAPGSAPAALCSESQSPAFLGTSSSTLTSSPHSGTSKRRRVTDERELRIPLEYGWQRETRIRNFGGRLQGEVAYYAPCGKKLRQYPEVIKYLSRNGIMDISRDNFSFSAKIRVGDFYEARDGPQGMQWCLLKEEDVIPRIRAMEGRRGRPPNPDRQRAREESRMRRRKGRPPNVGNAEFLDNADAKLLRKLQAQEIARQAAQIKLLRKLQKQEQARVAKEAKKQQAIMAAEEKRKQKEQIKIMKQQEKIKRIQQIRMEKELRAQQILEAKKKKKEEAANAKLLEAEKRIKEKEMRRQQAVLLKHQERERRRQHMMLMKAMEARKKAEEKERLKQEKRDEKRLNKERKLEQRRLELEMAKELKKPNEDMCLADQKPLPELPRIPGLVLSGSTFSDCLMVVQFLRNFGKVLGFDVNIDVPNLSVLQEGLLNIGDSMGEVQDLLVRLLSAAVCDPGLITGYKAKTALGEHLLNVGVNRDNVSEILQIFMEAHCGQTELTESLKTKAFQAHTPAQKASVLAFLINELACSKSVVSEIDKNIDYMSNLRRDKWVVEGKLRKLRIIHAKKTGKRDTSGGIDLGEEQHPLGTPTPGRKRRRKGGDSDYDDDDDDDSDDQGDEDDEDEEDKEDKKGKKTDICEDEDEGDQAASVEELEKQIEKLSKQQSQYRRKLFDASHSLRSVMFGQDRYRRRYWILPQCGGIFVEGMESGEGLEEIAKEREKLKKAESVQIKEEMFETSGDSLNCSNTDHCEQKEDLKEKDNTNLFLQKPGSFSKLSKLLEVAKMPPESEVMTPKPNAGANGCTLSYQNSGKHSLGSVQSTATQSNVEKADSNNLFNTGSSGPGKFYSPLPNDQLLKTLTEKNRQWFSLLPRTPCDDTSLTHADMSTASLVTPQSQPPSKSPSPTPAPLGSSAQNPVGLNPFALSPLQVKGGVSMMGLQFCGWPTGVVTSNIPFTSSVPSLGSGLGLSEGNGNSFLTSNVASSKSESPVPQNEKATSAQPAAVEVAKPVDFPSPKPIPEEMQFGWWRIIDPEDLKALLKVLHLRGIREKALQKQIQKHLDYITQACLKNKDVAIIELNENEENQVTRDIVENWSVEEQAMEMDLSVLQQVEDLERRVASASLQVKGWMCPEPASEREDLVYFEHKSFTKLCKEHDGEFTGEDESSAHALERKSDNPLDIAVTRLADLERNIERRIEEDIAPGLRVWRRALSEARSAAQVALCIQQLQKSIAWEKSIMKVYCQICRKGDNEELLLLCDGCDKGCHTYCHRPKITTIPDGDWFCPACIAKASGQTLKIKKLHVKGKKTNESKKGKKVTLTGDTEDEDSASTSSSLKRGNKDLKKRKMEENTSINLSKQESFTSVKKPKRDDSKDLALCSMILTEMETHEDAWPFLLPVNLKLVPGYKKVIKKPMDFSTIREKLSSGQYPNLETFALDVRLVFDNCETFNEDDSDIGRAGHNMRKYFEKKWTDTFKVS
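Inhibition is scored as reduced AlphaScreen emission. The BAZ2B/b-H3(5-23)K14Ac complex (50 nM each) in PBS pH 7.4, 0.01% Tween-20 meets compound (up to 110 uM) for 30 min at RT before bead addition.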
HP1b binding inh: HP1-beta chromodomain-methylated histone interaction inhibition. AlphaScreen HP1-beta / biotin-H3K9me3 peptide binding. AID 540317. Potency, µM (titrated, usually from 114 µM), for inactives: top-dose activity change, negative = inhibition, actives largely listed as inhibitors. P83916. hit rate 0.56% among 390,000; further: nearly all actives have a fitted effect of over 70% in size
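HP1-beta protein (50 nM final) preincubated 30 min at room temperature with biotinylated H3(1-18)K9me3 peptide (50 nM) in PBS pH 7.4, 0.01% Tween-20, then compound added for 30 min. AlphaScreen streptavidin donor/nickel chelate acceptor beads (10 ug/mL final), 30 min dark, luminescence read.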
JMJD2A Tudor: inhibitors of human JMJD2A Tudor domain; Potency, µM (doses to about 114 µM), inactives show at the highest dose activity change, negative = inhibition, usual class: inhibitors; AlphaScreen JMJD2A-Tudor / H3K4me3 peptide binding; O75164; hit rate 4.4% among 390,000; further: on the % scale 0 is the no-effect control and ±100 the full control effect; nearly all actives have a fitted effect of over 50% in size
PLK1 PBD inh: inhibitors of human PLK1 polo-box domain binding; P53350; hit rate 2.8% among 360,000; Potency, µM, for the others: max response, negative = inhibition, actives largely listed as inhibitors; Plk1 PBD binding of FITC phosphopeptide, fluorescence polarization; further: series mostly up to about 57 µM; on the % scale 0 is the no-effect control and ±100 the full control effect; nearly all actives have a fitted effect of over 65% in size
Starred values were filed as active, the others as inactive; [ ] = remark or other dose. The call rests on the fitted dose curve; in most records, active means well fitted curve in the direction sought with a large enough effect; inconclusive means small, poorly fitted or top-dose-only effect, or another doubt; inactive means no such curve, though single readings can be large; an effect the other way counts as inactive or inconclusive. Potency means the concentration at half of the fitted maximal effect.

How did Cc1ccc[n+](C2C(c3ccc([N+](=O)[O-])cc3)C(C#N)=C([S-])NC2(O)C2CC2)c1 (configuration not stated) do in these assays?
G9a block: 16µM*; ALOX12 inh: -18%; BAZ2B block: inconclusive; HP1b binding inh: 16%; JMJD2A Tudor: -29%; PLK1 PBD inh: -26%

What do the screens show for `C#CCOCCOCCOCCNc1nc(N2CCN(C(=O)C([C@@H](C)CC)n3cc(C(N)COC(=O)C(F)(F)F)nn3)CC2)nc(N2CCN(C(=O)[C@H](CCC(=O)O)n3cc(C(N)CC(C)C)nn3)CC2)n1` (some centres not stated)?
ALOX12 inh: -4%; HP1b binding inh: 42%; JMJD2A Tudor: 63µM*; PLK1 PBD inh: -4%

What do the screens show for `O=C(CSc1nc2ccccc2o1)Nc1nc2ccc(Br)cc2s1`?
G9a block: 45µM*; ALOX12 inh: 74%; BAZ2B block: -17%; HP1b binding inh: 55%; JMJD2A Tudor: -21%[11.4 µM]; PLK1 PBD inh: -24%

Results for CC(N)(C(=O)O)c1ccc(C(=O)O)cc1 (configuration not stated) ?
G9a block: 17%[12.7 µM]; ALOX12 inh: 6%

How did Cc1ccc(CSc2nc3ccncc3[nH]2)cc1 do in these assays?
G9a block: 6%; ALOX12 inh: 13%; BAZ2B block: 11%; HP1b binding inh: 34%; JMJD2A Tudor: -12%; PLK1 PBD inh: -2%

What do the screens show for `O=C1CSC(c2ccc(Cl)cc2)N1C1CCCCC1` (configuration not stated)?
G9a block: 13%[59 µM]; ALOX12 inh: inconclusive; BAZ2B block: 7%; HP1b binding inh: 30%; JMJD2A Tudor: 3%; PLK1 PBD inh: -9%

What do the screens show for `O=C1c2ccccc2NC(c2ccccc2)N1c1ccc(F)c(F)c1` (configuration not stated)?
ALOX12 inh: 20%

Results for Cc1ccc(S(=O)(=O)Nc2nnc(CC(C)(C)C)s2)cc1 ?
G9a block: 35µM*; ALOX12 inh: -17%; BAZ2B block: -21%; HP1b binding inh: -5%; JMJD2A Tudor: -21%; PLK1 PBD inh: 27µM*

Results for CCCCC(=O)N(c1ccc(C(=O)O)cc1)c1nc(-c2ccc(Cl)cc2)c(CC)s1 ?
G9a block: inconclusive; ALOX12 inh: -11%; BAZ2B block: -17%; HP1b binding inh: -21%; JMJD2A Tudor: -28%; PLK1 PBD inh: 27µM*

How did CSc1nsc(SCC(=O)Nc2ccccc2C(=O)O)n1 do in these assays?
G9a block: 7.9µM*; ALOX12 inh: inconclusive; BAZ2B block: inconclusive; HP1b binding inh: 36%; JMJD2A Tudor: inconclusive; PLK1 PBD inh: inconclusive

How did CC1CC(=O)c2c(cc3c(-c4c(O)cc(O)c5c(O)c6c(cc45)OC(C)CC6=O)c(O)cc(O)c3c2O)O1 (configuration not stated) do in these assays?
G9a block: inconclusive; BAZ2B block: 40µM*; HP1b binding inh: inconclusive; JMJD2A Tudor: 45µM*; PLK1 PBD inh: 27µM*

How did O=C(c1ccco1)c1cn(CCOc2ccc(Cl)cc2)c2ccccc12 do in these assays?
G9a block: -2%[59 µM]; ALOX12 inh: -7%; BAZ2B block: 2%; HP1b binding inh: 31%; JMJD2A Tudor: -2%

How did CC(=O)Nc1ccc(S(=O)(=O)N(C)CC(=O)NNC(=O)Cc2nc3ccccc3n2C)cc1 do in these assays?
ALOX12 inh: 0%; HP1b binding inh: 34%; JMJD2A Tudor: -1%; PLK1 PBD inh: 2%

How did Cc1cc(Nc2ccc(N(C)C)cc2)n2ncnc2n1 do in these assays?
G9a block: 45µM*; ALOX12 inh: -36%; BAZ2B block: -8%; HP1b binding inh: 11%; JMJD2A Tudor: -15%; PLK1 PBD inh: -1%

Results for O=C(O)c1cc(Nc2nc(N3CCOCC3)nc(N3CCOCC3)n2)ccc1Cl ?
G9a block: 4%[59 µM]; ALOX12 inh: 0%; BAZ2B block: 4%; HP1b binding inh: 31%; JMJD2A Tudor: -11%; PLK1 PBD inh: -7%

What do the screens show for `Cc1ccc(N/N=C2/CCCNC2=O)cc1`?
G9a block: 25µM*; ALOX12 inh: inconclusive; BAZ2B block: 2%; HP1b binding inh: inconclusive; JMJD2A Tudor: inconclusive; PLK1 PBD inh: -21%

How did COc1cc(/C=C/C(=O)c2cccc([N+](=O)[O-])c2)cc(OC)c1 do in these assays?
ALOX12 inh: 4%

Results for CC(C)(NO)/C(=N/O)c1cccs1 ?
G9a block: 7.1µM*; ALOX12 inh: inconclusive; BAZ2B block: 45µM*; HP1b binding inh: -26%; JMJD2A Tudor: 10µM*; PLK1 PBD inh: -4%

How did O=C(O)c1cccc(NC(=O)c2cn(-c3ccccc3)nc2-c2ccc([N+](=O)[O-])cc2)c1 do in these assays?
ALOX12 inh: 2%; BAZ2B block: inconclusive; HP1b binding inh: -2%; JMJD2A Tudor: -28%; PLK1 PBD inh: -17%

How did CC(C)c1ccc(NC(=S)NC2CCCCCC2)cc1 do in these assays?
G9a block: 27%[12.7 µM]; ALOX12 inh: -21%; BAZ2B block: -21%; HP1b binding inh: 33%; JMJD2A Tudor: -30%; PLK1 PBD inh: -10%

How did CC(C)(C)c1ccc(NNC(=O)C2CCC2)cc1 do in these assays?
G9a block: 14µM*; ALOX12 inh: -16%; BAZ2B block: -2%; HP1b binding inh: 43%; JMJD2A Tudor: -6%; PLK1 PBD inh: 5%

How did COc1cc(/C=N/Nc2ccc([N+](=O)[O-])cc2S(=O)(=O)N2CCOCC2)cc(OC)c1OC do in these assays?
G9a block: inconclusive; ALOX12 inh: -10%; BAZ2B block: 0%; HP1b binding inh: 51%; JMJD2A Tudor: 8%; PLK1 PBD inh: 2%

How did COCc1nnc(NC(=O)CCCOc2ccccc2OC)s1 do in these assays?
G9a block: inconclusive; ALOX12 inh: 0%; BAZ2B block: -5%; HP1b binding inh: -25%; JMJD2A Tudor: 50µM*; PLK1 PBD inh: 27µM*

How did Cc1ccc(-c2csc3nc(CSc4nnc(-c5ccc(Cl)cc5)n4C)[nH]c(=O)c23)cc1 do in these assays?
G9a block: 22µM*; ALOX12 inh: -22%; BAZ2B block: 0%; HP1b binding inh: -2%; JMJD2A Tudor: -24%; PLK1 PBD inh: -19%

How did O=C(Nc1sc2c(c1C(=O)O)CCC2)C(=O)N1CCOCC1 do in these assays?
G9a block: 40µM*; ALOX12 inh: 0%; BAZ2B block: 50µM*; HP1b binding inh: -22%; JMJD2A Tudor: inconclusive; PLK1 PBD inh: -23%

Screening data from PubChem BioAssay.
